Data on 26 compounds can be found in PubChem BioAssay AID757 (NMMLSC, 2007).

Among all 190,000 compounds or so, about 520 (0.27%) were called active. Inconclusive results (about 2%) are left out.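 The calls were made as follows: active = GTP binding activity at least 20 points away from the 100% control level, either lower or higher; inconclusive = compound flagged as likely green fluorescent, judged across all proteins; inactive = the rest.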 For the sample, actives were picked, then their nearest neighbours and some compounds at random.

The test addresses Ras-related C3 botulinum toxin substrate 1 (Homo sapiens) (UniProt P63000). The test is described as follows: wildtype Rac1 GTP binding modulators, primary screen, biochemical, GST-Rac1 beads, flow cytometry, multiplex (AID 757). Conditions: fluorescent GTP binding, at 10 µM, actives lie on both sides, 0 = cold GTP competed, 100 = untreated. (In general: Flow cytometry measures light scatter and fluorescence of single cells or particles in a stream.)
In the case of `O=C(CN1CCN(Cc2ccc(F)cc2Cl)C1=O)NCc1cccs1`, the GTP binding activity (% of control) was 99% (inactive).

For the compound `CN(CC(=O)N1CCN(c2ccccc2)CC1)S(=O)(=O)c1cccs1`, the GTP binding activity (% of control) is 101% (inactive). The result for `CCN(CC)C(=O)CS(=O)CC(=O)Nc1cc(OCCOC)c(Cl)cc1Cl` (stereo unspecified) reads 103% (inactive).

Turning to `CCOc1ccc(NC(=O)NNC(=O)c2ccc(Cl)cc2Cl)cc1`, the GTP binding activity (% of control) is 96% (inactive). For `S=c1[nH]nc(/C=C/c2ccccc2)o1` the value was 93% (inactive). For `Cc1ccc(NC(=O)NC2CCCCC2)cc1S(=O)(=O)N1CCOCC1`, the GTP binding activity (% of control) was 99% (inactive). The result for `Cc1cc(C)cc(NC(=O)CSc2ccccc2)c1` reads 95% (inactive).

For the compound `COc1ccc(CC(NC(C)=O)C(=O)NC2CCN(C(=O)c3ccc(OC)c(OC)c3)CC2)cc1OC` (stereo unspecified), the GTP binding activity (% of control) is 98% (inactive). For `COC(=O)c1c(C(=O)OC)c(-c2cccc(C)c2)n2c1CS(=O)C2` (stereo unspecified), the GTP binding activity (% of control) was 95% (inactive). For `CC(=O)Nc1ccc(S(=O)(=O)NC2(C(F)(F)F)C(=O)NC(C)=C2C#N)cc1` (stereo unspecified), the GTP binding activity (% of control) is 105% (inactive). The result for `Cc1cc(C)cc(C(=O)NCC(=O)OCC(=O)N2CCCCC2)c1` reads 99% (inactive).

As to `CCOC(=O)c1ccc(NNC(C)=O)c([N+](=O)[O-])c1`, the GTP binding activity (% of control) was 99% (inactive). The result for `COc1c(F)c(F)c(C(=O)O)c(Nc2ccccc2C)c1F` reads 101% (inactive); that for `CN(Cc1ccccn1)Cc1nc(-c2ccc(Cl)cc2)no1`, 101% (inactive).

Regarding `O=C(Nc1cccc(CCc2ccccn2)c1)c1ccc(Cl)cc1`, the GTP binding activity (% of control) is 97% (inactive). `CCCNC(=S)N1CCCC(c2nc3ccccc3[nH]2)C1` (stereo unspecified): the GTP binding activity (% of control) is 97% (inactive). For `Cc1c(NC(=S)NC(=O)CCc2ccccc2)c(=O)n(-c2ccccc2)n1C` the value was 101% (inactive).

Take `O=[N+]([O-])c1cccc(Nc2c3ccccc3nc3ccccc23)c1`: the GTP binding activity (% of control) is 93% (inactive). For `COCCNC(=S)N1CCC(NC(=O)C23CC4CC(CC(C4)C2)C3)CC1` the value was 104% (inactive); for `CS(=O)(=O)N(CC(=O)N1CCCC1)Cc1ccccc1`, 106% (inactive); for `O=c1/c(=C/c2ccc(CNS(=O)(=O)c3ccccc3)o2)sc2n1CCN=2`, 64% (active). The result for `CCc1nc(C)cn1S(=O)(=O)c1cc([N+](=O)[O-])ccc1Cl` reads 96% (inactive). As for `N#Cc1ccc(CSc2nnc3ccccn23)cc1`, the GTP binding activity (% of control) is 104% (inactive). The result for `COc1ccccc1NC(=O)CCSc1nnc(-c2ccc(O)cc2)o1` reads 95% (inactive); that for `O=C(CSc1ccsc1[N+](=O)[O-])N1CCCCC1`, 102% (inactive). Turning to `COc1ccc(CC(NC(C)=O)C(=O)NC2CCN(C(=O)C3CC3)CC2)cc1OC` (stereo unspecified), the GTP binding activity (% of control) was 101% (inactive).
